# Results reported in the supplement of paper PMC6555819.
# Key:
# Experiment in all cases: PBM binding z-score (relative to random genomic background probes); higher = stronger binding; sequences stand for … in GC…GCGATTGACAGCGTAGAATGAAGG
# [1] = tested on: FXR:RXRa (NR concentration 270 nM, RXRa partner concentration 90 nM)
# Summary of the method: (§1)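 Ligand-free nuclear receptor dimers were bound for 1 h to custom Agilent 4×180K protein-binding microarrays. Detection used antibodies against each partner (one per run). Binding z-scores rest on regression-normalized fluorescence, with random background probes as the reference.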
# [2] = tested on: LXRa:RXRa (NR concentration 270 nM, RXRa partner concentration 90 nM)
# Summary of the method: as §1
# [3] = tested on: LXRa homodimer (NR concentration 270 nM)
# Summary of the method: as §1
# [4] = tested on: LXRb:RXRa (NR concentration 270 nM, RXRa partner concentration 90 nM)
# Summary of the method: as §1
# [5] = tested on: LXRb homodimer (NR concentration 270 nM)
# Summary of the method: as §1
# [6] = tested on: PPARa:RXRa (NR concentration 270 nM, RXRa partner concentration 90 nM)
# Summary of the method: as §1
# [7] = tested on: PPARg:RXRa (NR concentration 180 nM, RXRa partner concentration 90 nM)
# Summary of the method: as §1
# [8] = tested on: PPARg:RXRa 270nM:90nM, anti-RXR (NR concentration 270 nM, RXRa partner concentration 90 nM)
# Summary of the method: as §1
# [9] = tested on: PPARg:RXRa 30nM:10nM, anti-RXR (NR concentration 30 nM, RXRa partner concentration 10 nM)
# Summary of the method: as §1
# [10] = tested on: PPARg:RXRa 90nM:30nM, anti-RXR (NR concentration 90 nM, RXRa partner concentration 30 nM)
# Summary of the method: as §1
Sequence,PBM binding z-score [1],PBM binding z-score [2],PBM binding z-score [3],PBM binding z-score [4],PBM binding z-score [5],PBM binding z-score [6],PBM binding z-score [7],PBM binding z-score [8],PBM binding z-score [9],PBM binding z-score [10]
ATATGTAGGTTATCGCGTCATTCAGTTTGCGCAT,0.694,1.01,0.372,1.1,0.647,3.31,3.86,3.94,1.41,3.08
AGAATGAGGTTACCAAAGATCACGGAAACGCTTG,2.28,6.94,0.129,3.82,-0.202,3.5,2.79,2.7,0.915,2.03
TCTATTAGTTGATTAGGGGAACCGAAACAGCGGA,0.954,0.771,0.585,0.845,1.38,0.915,0.0434,2.05,4.11,2.94
CAAACTAGGTCACCGCAAGGTCAAAGTCCGCATG,6.27,5.91,5.31,5.42,1.37,6.06,9.19,7.84,5.73,7.81
TCTCGTAGATCAGCAGGTTAAGAAAGCTGGCCAA,-0.53,-0.117,-0.522,0.0597,-1.13,0.428,-0.691,1.22,2.41,2.08
CCTATTGGGCCATTCAGAGGTCATTGATCATATG,3,4.68,6.08,4.04,0.58,3.65,1.17,2.6,0.568,1.77
GCTATTAGTTGATAGGGCAACCGAATGATTCTCG,0.0649,-0.305,-0.0602,-0.111,-0.693,0.29,0.713,1.48,0.376,0.928
GCTGCTAGGTCAACTGATGGTCAGCGAAAGCTCG,4.13,3.2,0.141,2.07,-0.112,3.84,2.73,3.35,0.723,2.31
TCTTGTAGATCAAGCAGGTTAAGCAAGCCTGAGT,0.175,0.151,-0.473,0.104,-0.672,0.618,-0.429,1.09,2.44,1.39
AGAATGAGGTAAAGATCAGGGAAACAGAATACAT,0.438,0.311,-0.176,0.517,-0.108,0.991,2,2.05,0.928,1.67
CGTCGAAGTTCAAGGTAACGTAACAGAAAGCAGC,2.59,2.34,-0.0774,1.38,-0.503,2.51,1.18,1.48,0.235,0.847
GCTGCTAGGTCTACTGATGGTCAGCTAAAGCTCG,-0.686,-0.0634,-0.277,-0.896,-0.887,-0.691,-0.539,-0.623,-0.649,-0.834
AGTCAAAGTTCATCCAGGTAACGTAAGATATGCT,6.4,6.22,5.22,3.62,1.6,4.82,6.19,6.44,3.61,5.54
ACTCGGAGGCCAAAGGTCAGAGCTACGCCAGTGA,4.88,4.5,1.02,3.69,0.134,5.63,8.85,7.98,6.53,8.9
TCGAGTAGGTTAATCGGGGCATTCAGCCAACATA,0.0036,0.53,-0.187,0.859,-0.245,1.72,0.726,1.54,1.04,1.31
TAGCCTAGGTCAGAACGGGCCAGTATACGCTATA,1.13,0.618,-0.471,0.47,-0.65,1.31,0.763,0.742,-0.161,0.153
CATACAGGGTCAGCTAGGCTAGAGTAGGGACGGC,4.44,2.68,-0.0896,2.06,-0.0361,4.12,3.06,2.93,0.539,2.03
CCTAACAGGCCAATCTGGGTCACTCAAGGCTTGA,1.06,1.75,0.16,1.19,-0.0196,3.19,2.31,2.35,0.094,1.57
TAGCCTAGGTCATTGGGCCAGAATAGTACGCATC,4.53,3.53,0.524,2.31,0.302,4.07,3.79,3.88,1.11,2.46
GCATATAGGTAATACAAGGTGAAATTCCGATTGT,1.74,2.2,0.342,0.712,-0.117,1.67,1.51,0.952,0.515,0.795
CCAATTAGTTGACCATAAGGGCAACCGAAGCTCG,0.987,0.336,0.562,0.314,0.402,0.626,0.453,0.425,-0.327,0.254
ATCGAAAGGTCGAGGCGAGTATAGAGAAAGGGAA,3.71,3.01,-0.542,2.24,0.308,4.47,2.71,2.86,0.749,1.52
GGAACGAGGGCAAATTTGATAGCATCTGTCGACG,0.712,0.506,-0.407,0.682,0.0825,1.51,1.19,1.13,-0.00323,0.82
